Test results taken from PubChem BioAssay (NCATS).
Values joined by “and” are separate entries in the source; they are usually repeats but may differ in a detail not shown here. Identical values can stand only once. Results filed as inconclusive are left out. Where a call stands in place of a potency, no number is given. Active and inactive are the calls of the source. Unless noted, calls follow the shape of the dose curve; as a rule, active = well fitted curve in the direction sought with a large enough effect; inconclusive = small, poorly fitted or top-dose-only effect, or another doubt; inactive = no such curve, though single readings can be large; an effect the other way counts as inactive or inconclusive.

Assays:
[1] = target: Cytochrome P450 3A4 (Homo sapiens) (UniProt P08684); test: qHTS Assay for Activators of Cytochrome P450 3A4 (AID 885); also: nearly all actives have a fitted effect of over 65% in size
Sequence of Cytochrome P450 3A4 (Homo sapiens) (P08684 whole entry, looked up): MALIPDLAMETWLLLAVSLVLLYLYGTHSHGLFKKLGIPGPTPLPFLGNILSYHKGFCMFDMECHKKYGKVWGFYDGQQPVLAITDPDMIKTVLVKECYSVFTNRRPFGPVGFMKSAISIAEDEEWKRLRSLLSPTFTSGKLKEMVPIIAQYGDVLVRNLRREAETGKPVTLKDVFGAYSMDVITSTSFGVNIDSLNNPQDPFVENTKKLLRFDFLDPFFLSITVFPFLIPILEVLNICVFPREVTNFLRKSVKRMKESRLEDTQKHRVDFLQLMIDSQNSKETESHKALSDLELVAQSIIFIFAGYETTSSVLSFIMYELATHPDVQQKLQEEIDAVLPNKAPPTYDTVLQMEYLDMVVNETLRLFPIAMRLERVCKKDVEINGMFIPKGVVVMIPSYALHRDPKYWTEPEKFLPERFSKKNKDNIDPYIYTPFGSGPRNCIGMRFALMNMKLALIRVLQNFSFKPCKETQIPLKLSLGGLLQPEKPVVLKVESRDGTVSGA
In short: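 Using 20nM recombinant human CYP3A4 in potassium phosphate (200mM), substrate Luciferin-PPXE at 25uM, luminescent luciferin detection followed a 60-min RT NADPH reaction; data scaled to 57 uM ketoconazole.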

[2] = target: ATP-dependent 6-phosphofructokinase (Trypanosoma brucei brucei) (UniProt O15648); test: qHTS Assay to Find Inhibitors of T. brucei phosphofructokinase: hit validation (AID 492961);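 also: luminescence reports ADP formed as PFK phosphorylates fructose-6-phosphate with ATP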
Sequence of ATP-dependent 6-phosphofructokinase (Trypanosoma brucei brucei) (O15648 whole entry, looked up): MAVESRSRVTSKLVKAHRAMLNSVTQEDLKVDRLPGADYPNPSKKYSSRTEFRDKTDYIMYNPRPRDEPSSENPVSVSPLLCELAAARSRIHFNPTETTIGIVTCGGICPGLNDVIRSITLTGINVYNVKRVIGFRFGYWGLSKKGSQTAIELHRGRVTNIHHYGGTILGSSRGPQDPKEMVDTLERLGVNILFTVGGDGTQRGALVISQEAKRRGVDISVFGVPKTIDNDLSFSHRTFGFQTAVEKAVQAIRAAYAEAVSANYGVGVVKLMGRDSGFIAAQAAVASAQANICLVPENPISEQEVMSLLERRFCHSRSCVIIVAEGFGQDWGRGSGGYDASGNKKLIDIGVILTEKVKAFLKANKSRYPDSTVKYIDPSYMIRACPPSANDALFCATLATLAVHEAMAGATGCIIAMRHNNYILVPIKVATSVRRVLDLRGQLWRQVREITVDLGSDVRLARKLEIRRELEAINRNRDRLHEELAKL
In short: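 ADP-Glo luminescence read-out of ADP formed by 1.25 nM PFK from 0.1 mM ATP and 0.5 mM F6P (TEA pH 8.0, 45 min, RT). Compounds titrated; activity normalized to no-enzyme and full-enzyme controls.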

[3] = target: Ubiquitin carboxyl-terminal hydrolase 1 (Homo sapiens) (UniProt O94782); test: Inhibitors of USP1/UAF1: Pilot qHTS (AID 504865); also: potency is read from the fitted curve at half-maximal effect; nearly all actives have a fitted effect of over 35% in size
Sequence of Ubiquitin carboxyl-terminal hydrolase 1 (Homo sapiens) (O94782 whole entry, looked up): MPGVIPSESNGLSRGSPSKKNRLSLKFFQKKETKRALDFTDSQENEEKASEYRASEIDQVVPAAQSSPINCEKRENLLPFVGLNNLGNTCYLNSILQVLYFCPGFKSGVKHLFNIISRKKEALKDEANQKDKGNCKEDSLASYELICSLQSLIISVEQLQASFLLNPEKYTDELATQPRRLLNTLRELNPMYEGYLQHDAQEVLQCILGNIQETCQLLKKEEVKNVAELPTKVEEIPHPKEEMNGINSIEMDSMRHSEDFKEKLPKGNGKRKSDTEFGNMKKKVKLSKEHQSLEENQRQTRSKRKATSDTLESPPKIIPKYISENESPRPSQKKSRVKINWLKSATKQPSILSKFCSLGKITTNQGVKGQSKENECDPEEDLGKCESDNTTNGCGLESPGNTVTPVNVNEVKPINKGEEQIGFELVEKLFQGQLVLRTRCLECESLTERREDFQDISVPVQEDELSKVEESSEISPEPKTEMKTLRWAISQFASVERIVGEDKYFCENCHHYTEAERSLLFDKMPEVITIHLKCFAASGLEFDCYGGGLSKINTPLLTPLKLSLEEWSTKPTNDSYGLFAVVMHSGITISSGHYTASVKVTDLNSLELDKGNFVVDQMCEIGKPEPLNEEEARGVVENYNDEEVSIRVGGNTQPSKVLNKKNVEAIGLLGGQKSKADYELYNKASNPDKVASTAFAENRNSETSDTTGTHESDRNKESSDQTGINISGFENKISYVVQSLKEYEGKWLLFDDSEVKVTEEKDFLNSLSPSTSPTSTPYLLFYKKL
In short: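 1nM USP1/UAF1 + cpd, 15 min RT; start w/ Ub-Rho 150nM final; kinetic FL 480/540 nm, 6 reads q60 s. Buffer 50mM HEPES pH 7.8, 0.5mM EDTA, 1mM TCEP, 0.01% Tween-20, 0.1 mg/ml BSA.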

[4] = S16 Schwann cell viability assay (CellTiter-Glo assay) (AID 624031);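 also: cellular ATP luminescence as a viability measure; nearly all actives have a fitted effect of over 70% in size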
In short: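 Native S16 rat Schwann cells, 500-750 cells/well in DMEM with 10% FBS, dosed with compound after overnight culture and incubated 24h at 37 degree Celsius/5% CO2. Viability by CellTiter-Glo luminescence; % activity normalized to no-cell wells and DMSO-treated cells.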

[5] = S16 Schwann cell PMP22 intronic element beta-lactamase assay (AID 624044; calls by dose curve; also: nearly all actives have a fitted effect of over 15% in size)
In short: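 Beta-lactamase reporter under a PMP22 intronic regulatory element in stable S16 rat Schwann cells; 24 h compound exposure. 460 nm blue signal normalized between DMSO (0%) and potassium clavulanate, with 535 nm FRET tracking viability; curves classed by r2 and response.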

[6] = Primary qHTS for small molecule stabilizers of the endoplasmic reticulum resident proteome: Secreted ER Calcium Modulated Protein (SERCaMP) assay (AID 1508630)
In short: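 The SH-SY5Y reporter protocol was run at 3 concentrations up to 38.3 uM (primary) or 11 concentrations (follow-up): 16 h compound, 100 nM thapsigargin for 4 h, then extracellular luciferase luminescence.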

ATS189 = test: qHTS profiling for inhibitors of Plasmodium falciparum proliferation (AID 504749); also: nearly all actives have a fitted effect of over 60% in size; also: potency is read from the fitted curve at half-maximal effect; details: P. falciparum in erythrocytes, SYBR Green DNA, 72 h; series mostly up to 12.8 µM
In short: (§1)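 SYBR Green fluorescence of parasite DNA, read after lysis and overnight dark incubation, measured growth over 72 h in erythrocyte culture at 0.3% parasitemia and 2.5% hematocrit. Data normalised to DMSO and 0.29 uM artemisinin, with plate-drift correction.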

ATS95 = test: as above; details: P. falciparum in erythrocytes, SYBR Green DNA, 72 h; series mostly up to 12.8 µM
In short: as §1

CP185 = test: as above; details: P. falciparum in erythrocytes, SYBR Green DNA, 72 h; series mostly up to 12.8 µM
In short: as §1

CP201 = test: as above; details: P. falciparum in erythrocytes, SYBR Green DNA, 72 h; series mostly up to 12.8 µM
In short: as §1

CP211 = test: as above; details: P. falciparum in erythrocytes, SYBR Green DNA, 72 h; series mostly up to 12.8 µM
In short: as §1

CP238 = test: as above; details: P. falciparum in erythrocytes, SYBR Green DNA, 72 h; series mostly up to 12.8 µM
In short: as §1

CP256 = test: as above; details: P. falciparum in erythrocytes, SYBR Green DNA, 72 h; series mostly up to 12.8 µM
In short: as §1

CP262 = test: as above; details: P. falciparum in erythrocytes, SYBR Green DNA, 72 h; series mostly up to 12.8 µM
In short: as §1

CP266 = test: as above; details: P. falciparum in erythrocytes, SYBR Green DNA, 72 h; series mostly up to 28.7 µM
In short: as §1

CP297 = test: as above; details: P. falciparum in erythrocytes, SYBR Green DNA, 72 h; series mostly up to 12.8 µM
In short: as §1

CP305 = test: as above; details: P. falciparum in erythrocytes, SYBR Green DNA, 72 h; series mostly up to 12.8 µM
In short: as §1

CP325 = test: as above; details: P. falciparum in erythrocytes, SYBR Green DNA, 72 h; series mostly up to 12.8 µM
In short: as §1

CP335 = test: as above; details: P. falciparum in erythrocytes, SYBR Green DNA, 72 h; series mostly up to 12.8 µM
In short: as §1

DFO2036 = test: as above; details: P. falciparum in erythrocytes, SYBR Green DNA, 72 h; series mostly up to 12.8 µM
In short: as §1

DIV17 = test: as above; details: P. falciparum in erythrocytes, SYBR Green DNA, 72 h; series mostly up to 12.8 µM
In short: as §1

ECU = test: as above; details: P. falciparum in erythrocytes, SYBR Green DNA, 72 h; series mostly up to 12.8 µM
In short: as §1

FAB9 = test: as above; details: P. falciparum in erythrocytes, SYBR Green DNA, 72 h; series mostly up to 12.8 µM
In short: as §1

HB3 = test: as above; details: P. falciparum in erythrocytes, SYBR Green DNA, 72 h; series mostly up to 12.8 µM
In short: as §1

ICS = test: as above; details: P. falciparum in erythrocytes, SYBR Green DNA, 72 h; series mostly up to 12.8 µM
In short: as §1

JCK = test: as above; details: P. falciparum in erythrocytes, SYBR Green DNA, 72 h; series mostly up to 12.8 µM
In short: as §1

PC15 = test: as above; details: P. falciparum in erythrocytes, SYBR Green DNA, 72 h; series mostly up to 12.8 µM
In short: as §1

PC26 = test: as above; details: P. falciparum in erythrocytes, SYBR Green DNA, 72 h; series mostly up to 12.8 µM
In short: as §1

PC49 = test: as above; details: P. falciparum in erythrocytes, SYBR Green DNA, 72 h; series mostly up to 12.8 µM
In short: as §1

SC27B = test: as above; details: P. falciparum in erythrocytes, SYBR Green DNA, 72 h; series mostly up to 12.8 µM
In short: as §1

TAB109 = test: as above; details: P. falciparum in erythrocytes, SYBR Green DNA, 72 h; series mostly up to 12.8 µM
In short: as §1

TAB113 = test: as above; details: P. falciparum in erythrocytes, SYBR Green DNA, 72 h; series mostly up to 12.8 µM
In short: as §1

W2 = test: as above; details: P. falciparum in erythrocytes, SYBR Green DNA, 72 h; series mostly up to 12.8 µM
In short: as §1

COc1cc(/C=C/C(=O)/C=C(O)/C=C/c2ccc(O)c(OC)c2)ccc1O
Potency [1]: inactive
outcome [2]: inactive
Potency [3]: 12.6 µM (active) and 31.6 µM (active)
Potency [4]: inactive
outcome [5]: inactive
outcome [6]: inactive
Potency (ATS189): inactive
Potency (ATS95): inactive
Potency (CP185): inactive
Potency (CP201): inactive
Potency (CP211): inactive
Potency (CP238): inactive
Potency (CP256): inactive
Potency (CP262): inactive
Potency (CP266): inactive
Potency (CP297): 15.1 µM (active)
Potency (CP305): inactive
Potency (CP325): inactive
Potency (CP335): inactive
Potency (DFO2036): inactive
Potency (DIV17): 12 µM (active)
Potency (ECU): inactive
Potency (FAB9): inactive
Potency (HB3): inactive
Potency (ICS): 10 µM (active)
Potency (JCK): inactive
Potency (PC15): inactive
Potency (PC26): 12 µM (active)
Potency (PC49): inactive
Potency (SC27B): inactive
Potency (TAB109): inactive
Potency (TAB113): inactive
Potency (W2): 15.1 µM (active)
